The source of these data is PubChem BioAssay (Tox21).

Results filed as inconclusive are left out. Values without a mark were called inactive. Calls follow the shape of the dose curve; as a rule, active = well fitted cell-killing curve with a large enough effect in the repeat runs; inconclusive = weak or mixed curves, or effect the other way; inactive = no such curve, though single readings can be large or run the other way.
% is scaled to controls: 0 for no effect and ±100 for the full control effect.

The experiment is described as follows: qHTS assay to identify small molecule antagonists of the peroxisome proliferator-activated receptor gamma (PPARg) signaling pathway - cell viability counter screen (AID 743194). Also: nearly all actives have a fitted effect of over 55% in size. To be noted: PPARg-bla HEK293H viability, CellTiter-Glo luminescence, 17 h, co-treated with 50 nM rosiglitazone; series mostly up to 62.6 µM; activity change, negative = cytotoxicity: at the top concentration. The text has this: U.S. Tox21 Program National Center for Advancing Translational Sciences [NCATS] NIH Chemical Genomics Center [NCGC] U.S. Environmental Protection Agency [EPA] National Institutes of Environmental Health Sciences [NIEHS] National Toxicology Program [NTP] U.S. Food and Drug Administration [FDA] Tox21 Assay Overview: The peroxisome proliferator-activated receptors (PPARs) are lipid-activated transcription factors of the nuclear receptor superfamily with three distinct subtypes namely PPAR alpha, PPAR delta (also called PPAR beta) and PPAR gamma (PPARg). All these subtypes heterodimerize with Retinoid X receptor (RXR) and these heterodimers regulate transcription of various genes. PPAR-gamma receptor (glitazone receptor) is involved in the regulation of glucose and lipid metabolism. To identify the compounds that activate PPAR-gamma signaling, GeneBLAzer PPAR gamma UAS-bla HEK293H cell line (Invitrogen, Carlsbad, CA, USA) containing a beta-lactamase reporter gene under the control of an Upstream Activator Sequence (UAS) was used to screen the Tox21 compound library. The cytotoxicity of the Tox21 compound library against the PPARg-bla cell line was tested in parallel by measuring the cell viability using CellTiter-Glo assay in the same wells.
Tox21 Assay Protocol Summary: PPARg-bla cells were dispensed at 3000 cells/5uL/well in 1536-well black wall/clear bottom plates using a Multidrop Combi (Thermo Fisher Scientific, Waltham, MA) dispenser. After the assay plates were incubated at 37 C and 5% CO2 for 5 h, 23 nL of compounds dissolved in DMSO, positive controls or DMSO only was transferred to the assay plate by a Pintool station (Kalypsys, San Diego, CA), followed by addition of 1ul Rosiglitazone (50 nM, final concentration in the wells). The assay plates were incubated at 37 C for 17 h, and then 1 uL of LiveBLAzerTM B/G FRET substrate was added using a Bioraptr Flying Reagent Dispenser (FRD) workstation (Beckman Coulter, Indianapolis, IN, USA). The assay plates were incubated at room temperature for 1 h and fluorescence intensity was measured by an Envision plate reader (PerkinElmer, Shelton, CT). For cell viability readout that measures cytotoxicity, 4 ul/well of CellTiter-Glo reagent was added into the assay plates using a Flying Reagent Dispenser. After 30 min incubation at room temperature, the luminescence intensity in the plates was measured using a ViewLux plate reader (PerkinElmer).
On the technique in general: qHTS replaces the single test concentration by a dilution series.
In the case of `CCCCCCCCOC(C)=O`, the “activity change, negative = cytotoxicity” value was 11.1%.
Under `C=C(C)[C@@H]1CC[C@@H](C)C[C@@H]1O` stands 15.7%.
`CC(C)COC(=O)CC(C(=O)OCC(C)C)S(=O)(=O)O` (stereo not given): the “activity change, negative = cytotoxicity” value is -0.169%.
The result for `CC(=O)OC(C(=O)c1ccccc1)c1ccccc1` (stereo not given) reads 15.6% [at 81.1 µM]; that for `CC(C)(CO)[C@@H](O)C(=O)NCCCO`, 14.9%.
The result for `FC(F)(F)/C(=N\OCC1OCCO1)c1ccc(Cl)cc1` reads 1.48%; that for `CC(=O)Nc1ncc([N+](=O)[O-])s1`, -10.1%; that for `CCC1COC(=O)O1` (stereo not given), -3.58%.
The result for `CCCCCCCCCCCCCCCCCCN(C)C` reads 9.24%.
On to `CCOC(=O)CCCCCCCCC(=O)OCC`, for which the “activity change, negative = cytotoxicity” value is 7.54%.
The result for `CC(C)c1ccccc1O` reads -11%; that for `CCCCOC(=O)C(=O)OCCCC`, -41.7%.
The result for `O=c1[nH]c(=O)c2ccccc2o1` reads 4.14%; that for `C=CCOc1cc(Cl)ccc1C(=O)NCCN(CC)CC`, -0.761%.
The result for `C/C=C(\C)C(=O)OCC/C=C\CC` reads 13.1%.
In the case of `C[Si]1(C)N[Si](C)(C)N[Si](C)(C)N1`, the “activity change, negative = cytotoxicity” value is 19.5%.
Under `O=CN1CCOCC1` stands 13.2%; under `CCCO`, 5.26%; under `OCCCCCCCl`, 3.98% [at 81.1 µM].
Consider `CNCc1ccccc1`, for which the “activity change, negative = cytotoxicity” value was -3.87%.
The result for `C1CCN2C[C@@H]3C[C@@H](CN4CCCC[C@@H]34)[C@H]2C1` reads -0.0851%; that for `CCCCCN(CCCOC)C(=O)C(CCC(=O)O)NC(=O)c1ccc(Cl)c(Cl)c1` (stereo not given), 22.9%.
On to `Cc1ncc([N+](=O)[O-])n1CC(O)CCl` (stereo not given), for which the “activity change, negative = cytotoxicity” value is 12.7%.
On to `CCc1nccnc1C`, for which the “activity change, negative = cytotoxicity” value was -0.112%.
Under `CCCCCCCCCCCCCCCC(=O)NCCO` stands 16.2%.
Under `CC(C)C(=O)Nc1cccc(C(F)(F)F)c1` stands -0.821%.
The result for `CCCCCCCCCCC` reads 4.24%; that for `O=S(=O)(O)CCO`, 7.64% [at 81.1 µM].
Turning to `Cc1ccccc1C`, the “activity change, negative = cytotoxicity” value was -6.03% [at 81.1 µM].
Under `CCS(=O)(=O)CCn1c([N+](=O)[O-])cnc1C` stands -3.29%; under `CCC(O)C(C)(C)C` (stereo not given), 9.21% [at 81.1 µM].
As for `CN[C@@H]1[C@@H](O)[C@@H](O[C@@H]2[C@H](O)[C@H](O[C@H]3OC(CN)=CC[C@H]3N)[C@@H](N)C[C@H]2N)OCC1(C)O` (stereo not given in full), the “activity change, negative = cytotoxicity” value is -2.58%.
The result for `NC(Cc1c[nH]c2ccccc12)C(=O)O` (stereo not given) reads 16.1%.
Regarding `C=C[C@@H](C)CCC=C(C)C`, the “activity change, negative = cytotoxicity” value was 17.8%.
Under `C=COCCOCCOC=C` stands 6.17%; under `O=C(O)c1ccc(OCCN2CCCCC2)cc1`, -0.593%; under `O=c1cc(O)c(Cl)c[nH]1`, -0.9%.
The result for `CCCCC(CC)COC(=O)c1ccccc1` (stereo not given) reads 1.11%.
For `c1ccc(CNc2ncnc3nc[nH]c23)cc1`, the “activity change, negative = cytotoxicity” value is -0.3%.
With `Cc1cccc(NC(=S)N(C)C)c1`, the “activity change, negative = cytotoxicity” value was 9.45%.
